D2 antagonist – antagonists of human D2 dopamine receptor. P14416. HEK293 TREx D2 cells, calcium flux, dopamine EC80. inhibition, % at 10 µM. 340,000 compounds, 2% hits. AID 485344; in the data active means inhibition above about 30%; inactive means below that, where a call was filed
Target sequence (P14416 whole entry, looked up): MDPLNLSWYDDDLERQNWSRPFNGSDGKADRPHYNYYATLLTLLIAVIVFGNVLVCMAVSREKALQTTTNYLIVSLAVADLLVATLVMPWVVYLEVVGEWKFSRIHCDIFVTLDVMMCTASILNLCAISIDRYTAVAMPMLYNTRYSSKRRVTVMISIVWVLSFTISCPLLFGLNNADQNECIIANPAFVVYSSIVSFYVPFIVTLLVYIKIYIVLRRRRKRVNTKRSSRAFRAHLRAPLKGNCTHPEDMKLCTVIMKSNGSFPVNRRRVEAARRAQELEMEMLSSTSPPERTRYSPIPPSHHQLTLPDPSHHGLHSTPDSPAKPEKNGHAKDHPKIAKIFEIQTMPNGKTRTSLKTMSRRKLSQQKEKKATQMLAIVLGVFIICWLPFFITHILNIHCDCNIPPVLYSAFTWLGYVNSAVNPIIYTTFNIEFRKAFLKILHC
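Overnight-induced (tetracycline, 30 C) HEK293 T-REx cells carrying force-coupled D2 receive a no-wash calcium dye, then compound, then EC80 dopamine at 180 s; signals are read kinetically throughout.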
Anesthetic bind – candidate novel general anesthetic via apoferritin binding. 350,000 compounds, 0.074% hits. P02791. apoferritin/1-aminoanthracene competitive binding, fluorescence. Potency, µM (series often up to 77.5 µM), actives largely listed as inhibitors; active means well fitted inhibition curve with a large enough effect; inconclusive means small, poorly fitted or top-dose-only effect; inactive means no such curve, though single readings can be large or run the other way; further: nearly all actives have a fitted effect of over 20% in size
Target sequence (P02791 2-175 limits assumed): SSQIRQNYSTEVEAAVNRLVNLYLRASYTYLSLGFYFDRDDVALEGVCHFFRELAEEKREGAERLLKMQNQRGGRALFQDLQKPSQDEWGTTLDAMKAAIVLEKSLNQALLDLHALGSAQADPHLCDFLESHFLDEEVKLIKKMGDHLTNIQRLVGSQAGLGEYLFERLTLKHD
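Steps: apoferritin (10 uM) was premixed with half-saturated 1-AMA in PBS, compounds were pin-transferred, plates stood 10 min at room temperature, fluorescence was read at 380/535 nm, and curves were fitted with a Hill equation.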
D2 PAM-1 – positively modulates the human D2 dopamine receptor allosterically | potentiation, % at 10 µM | P14416 | 340,000 compounds, 0.34% hits | HEK293 T-REx D2, calcium flux, EC20 dopamine potentiation;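 active means potentiation over 3 SD above the plate norm, cut at about 30% in these data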
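Cells plated with tetracycline inducer and held overnight at 30 C; calcium dye loaded 30–90 min at room temperature; baseline taken, compound added and read 180 s; EC20 dopamine then added and read 180 s.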
D2 ag-1 – agonists of human D2 dopamine receptor | HEK293 T-REx D2 cells, calcium flux agonist mode | activation, % at 2 µM | 340,000 compounds, 0.53% hits;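 active means activation over 3 SD above normal in the single-dose calcium agonist read, cut at about 30% in these data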
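Tetracycline-induced HEK293 T-REx cells with force-coupled D2 receptor, plated overnight at 30 C, loaded with no-wash calcium dye. After a 10 s baseline, compound was pin-added and calcium flux read kinetically for 180 s; calcium rises flagged agonists.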
D2 PAM-2 – potentiates the human D2 dopamine receptor allosterically | DiscoveRx D2 beta-arrestin cells, luminescence, 90 min; 100% = 57 uM dopamine signal | 360,000 compounds, 0.23% hits | potentiation, % (no concentration beside the values); in the data active means potentiation above about 50%; inconclusive means mostly about 30% to 49%
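D2 cells co-treated with compound plus 50 nM dopamine (EC20) for 90 min at 37 deg C to detect potentiation. Beta-arrestin recruitment was read as enzyme-fragment luminescence after 1 h at ambient temperature. Full response was set by 57 uM dopamine.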
D2 ag-2 – human D2 receptor agonism in beta-arrestin assay; P14416; DiscoveRx PathHunter D2 beta-arrestin, luminescence, 90 min; 100% = 57 uM dopamine signal; activation, % (test concentration not listed); 360,000 compounds, 0.084% hits; in the data active means activation above about 40%; inconclusive means between about 15% and that limit
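DiscoveRx PathHunter D2 beta-arrestin cells (2,100/well) attached overnight, then compound-stimulated 90 min at 37 C in HBSS/10 mM HEPES/0.1% Tween-20 buffer; beta-galactosidase complementation read by luminescence after 1 h at ambient temperature. Dopamine 57 uM final (EC100) as control.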
Each line names hits and unclear results; the compound was inactive in the other large screens. Hits are enriched below; roughly 2.5% of the tested compounds scored in any of these assays.

Nc1nnn(CC(=O)N/N=C/c2ccncc2)n1	none
O=C(Nc1cccc(F)c1)NC1CCN(Cc2ccccc2)CC1	D2 antagonist 88.6
CCOc1ccccc1NC(=O)c1ccc(CN2CCc3ccccc3C2)cc1	D2 antagonist 54
CN(C)c1ncnc2c1ncn2[C@H]1CN(Cc2ccncc2)C[C@@H](CO)O1	none (no result: D2 antagonist, Anesthetic bind, D2 PAM-1, D2 ag-1)
O=C(NCc1ccco1)c1cccc2c1C(=O)N(C1CCCCC1)C2	D2 PAM-1 35
O=c1c2c(nc(NCCO)n1CC1CCCCC1)-c1ccccc1CC21CCCC1	none
COc1ccc(CCNCC(=O)Nc2ccc(C)c(S(=O)(=O)N(C)C)c2)cc1	D2 antagonist 33
COc1cccc(NC(=O)CSc2nnc(-c3ccco3)c(-c3ccco3)n2)c1	none
CC(=O)c1c(N2CCCCC2)nc(=S)n(Cc2ccccc2)c1C	none
CCCNC(=S)NC1CC2CCCC(C1)N2Cc1ccc(F)cc1 (configuration not stated)	D2 antagonist 80.6
Cc1ccc[n+](CC(=O)Nc2ccc([N+](=O)[O-])cc2)c1	none (no result: D2 antagonist, D2 ag-1)
CN(C)Cc1c(O)ccc2occ(C(=O)c3ccc(F)cc3)c12	none
O=C(COc1cccc(F)c1)N1c2ccccc2Sc2ccccc21	D2 PAM-2 93, D2 ag-2 inconclusive
O=C(OCC(=O)N1CCCc2ccccc21)c1ccc(C(F)(F)F)cc1	none (no result: Anesthetic bind)
O=C(O)c1ccccc1SCc1nc2ccccn2c1Br	D2 antagonist 51.1
COc1ccc(OC)c(-c2csc(NC(=O)Cn3[nH]c(=O)c4ccccc4c3=O)n2)c1	D2 antagonist 32
CCCCc1nc(NCCO)c(C#N)c2c1CCCC2	D2 antagonist 48, Anesthetic bind inconclusive
Cc1c(NC(=O)c2ccccc2NC(=O)COc2ccccc2)cccc1C(=O)O	none
Cc1ccc(C(C)C)c(OCc2nn(CC(=O)c3ccc(Cl)cc3)c3[n+]2CCCCC3)c1	D2 antagonist 33
CC1=CC(c2ccccc2)n2nc(NS(=O)(=O)c3ccc(C)cc3)nc2N1 (configuration not stated)	D2 antagonist 120.8
COc1ccc(-c2cc(C(=O)Nc3sc4c(c3C(N)=O)CCC(C)C4)no2)cc1 (configuration not stated)	none (no result: D2 antagonist, D2 PAM-2, D2 ag-2)
COc1ccc(/C=N/NS(=O)(=O)c2ccccc2)cc1OS(=O)(=O)c1ccc(C)cc1	D2 antagonist 32
CCCn1nnnc1NC(=O)c1cc(Br)ccc1OC	none
CSc1ccc(/C=N/n2c(C)nnc2C)cc1	D2 antagonist 35.3
Cc1ccc(SC[C@H](c2ccccc2)N2CCN(C)CCC2=O)cc1	D2 antagonist 38
CCOc1ccc(OCC)c(NC(=O)Nc2ccc3c(c2)N(C)C(=O)CS3)c1	D2 antagonist 64
Nc1nc2n(n1)C(c1ccc(Cl)cc1)CC(c1ccc(F)cc1)N2 (configuration not stated)	none
COc1ccc(CCNC(=O)c2ccc3nc(-c4ccco4)c(-c4ccco4)nc3c2)cc1OC	D2 PAM-2 61
O=C1N/C(=N\S(=O)(=O)c2ccccc2)S/C1=C\c1cc([N+](=O)[O-])ccc1O	D2 ag-1 33
COc1ccc(-n2c(Cc3cccn3C)nnc2SCC(=O)N2CCC(C)CC2)cc1	Anesthetic bind inconclusive
C=CCn1c(O)c(N=NC(=O)c2ccccc2NS(=O)(=O)c2cccs2)c2ccccc21	none
Cc1ccc(NC(=O)c2cc(=O)[nH]c3ccccc23)cc1	none
O=C(/C=C/c1cn(-c2ccccc2)nc1-c1cccnc1)N1CCCCC1	none
Oc1ccccc1N1CCN(C(c2ccccc2)c2ccccc2)CC1	D2 antagonist 30.3
N/C(Cc1ccc([N+](=O)[O-])cc1)=N\OC(=O)C(c1ccccc1)c1ccccc1	Anesthetic bind inconclusive, D2 PAM-2 89
S=C(NCc1ccc2c(c1)OCO2)NC1CCN(Cc2ccccc2)CC1	D2 antagonist 103
Cc1cccc(C(=O)NC2CC3CCCC(C2)N3Cc2ccccc2)c1 (configuration not stated)	D2 antagonist 81.5
O=C(COC(=O)c1cc([N+](=O)[O-])ccc1N1CCOCC1)c1ccc(OC(F)F)cc1OC(F)F	D2 antagonist 44, D2 ag-2 inconclusive (no result: Anesthetic bind)
CC1CN(S(=O)(=O)c2cccc(C(=O)N(C)C3CCCCC3)c2)CC(C)O1 (configuration not stated)	none (no result: D2 antagonist, Anesthetic bind, D2 PAM-1, D2 ag-1)
COC(=O)c1ccc(/C=C/c2c(-c3ccc(OC)cc3)oc3ccccc23)cc1	D2 antagonist 47
CCc1ccccc1Nc1nc2ccccc2n1C	Anesthetic bind inconclusive
Cc1cccc(NC(=O)CSc2nc(C)c(CC(=O)c3ccc(Br)cc3)c(C)c2C#N)c1C	none
COc1ccc(N(CC(=O)Nc2ccc(C)cn2)S(=O)(=O)c2c(C)nn(C)c2C)cc1	none
CCOC(=O)/C(=C/c1ccc(N2CCC(c3ccccc3)=N2)cc1)C(C)=O	D2 ag-1 36.9
CC(C)N(Cc1ccccc1)C(=O)CCS(=O)(=O)c1ccc2c(c1)oc(=O)n2C	none
O=C(NNS(=O)(=O)c1ccccc1[N+](=O)[O-])c1cccc(Br)c1	none (no result: D2 antagonist, D2 PAM-1, D2 ag-1)
CC1CCCC(C)N1C(=O)CSc1nnc(C2CCCCC2)o1 (configuration not stated)	D2 antagonist 90.3
c1ccc(-c2ccccc2OCCCN2CCCC2)cc1	none
CCCCCNC(=O)C1CC=CCC1C(=O)O (configuration not stated)	D2 antagonist 36
Cc1cc(C)n2ncc(/C(N)=N/OC(=O)c3ccccc3F)c2n1	none
COc1cccc(NC(=O)CSCc2nc3sc(C)c(C)c3c(=O)[nH]2)c1	none (no result: D2 antagonist, Anesthetic bind, D2 PAM-1, D2 ag-1)
Cc1cc(N2CCCC2)nc(-c2ccccc2O)n1	none
O=C(CN1CCN(Cc2ccccc2Cl)C1=O)NC1CCCCCCC1	D2 antagonist 31, Anesthetic bind inconclusive
COc1ccc(C2(c3ccc(OC)cc3)NC(=O)N(CC(=O)NC(C)C)C2=O)cc1	none
CC(=O)c1ccc(OC(=O)COc2ccccc2Cl)cc1	D2 antagonist 48
Cn1c(=O)n(CCCOc2ccc(Br)cc2)c2ccccc21	D2 antagonist 32
CC(C)n1cc(C(=O)c2ccccc2O)cc(C#N)c1=O	none
O=C(CCCCCn1c(=O)[nH]c2ccsc2c1=O)N1CCCCC1	none
C=CCn1c(SCc2nc3sc(C(=O)O)c(C)c3c(=O)[nH]2)nnc1-c1ccccc1	none (no result: D2 antagonist, D2 PAM-1, D2 ag-1)
Cc1nc2ccccc2c(=O)n1CCCO	D2 antagonist 31.9

Screens as filed in PubChem BioAssay.
